Measurements reported in PubChem BioAssay.
Calls of active or inactive are those of the source.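 The calls were made as follows, unless noted: active = inhibition at or above 50% at 10 µM; inactive = inhibition below 50%.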

Experiments:
[1] = inhibitors of TNFa-induced NFkB p65 translocation, primary screen, imaging, HUVEC, MLSMR starter and 10KST1 sets (AID 438;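 active = inhibition above 20% together with a positive visual image hit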;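 also: compound added about 3h40 before a 20 min TNFalpha stimulation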;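 as to inhibition: signal is the nuclear over cytoplasmic p65 intensity ratio per well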); conditions: HUVEC TNFa-induced p65 nuclear translocation; cell count: measured here: nuclei count (cytotoxicity indicator), at 2.08 µM; inhibition: at 2 µM, stronger effect = higher value, 0% TNFa-plus-vehicle, 100% no-TNFa wells
[2] = reduction of polyQ htt aggregates in cells – imaging, exon1htt(103Q)mCFP cells, high-content imaging, primary screen (AID 483;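 active = visual image review flags a hit and inhibition of aggregation exceeds 20%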;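 also: compound exposure lasted 3 days before fixation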;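 as to nuclei count: percent of the per-plate median nuclei count of sample wells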); conditions: exon1htt(103Q)mCFP cell line, aggregate imaging, at 2 µM; inhibition of aggregation: stronger effect = higher value; nuclei count: measured here: cell count, toxicity
[3] = endothelial E-selectin expression blockers – imaging, HUVEC, immunofluorescence, MLSMR starter and 10KST1 sets, primary screen (AID 487;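 active = visually confirmed hit in the image check and inhibition above 20%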;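 as to inhibition: signal is fraction of cell area covered by stained E-selectin grains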;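 as to nuclei count: 100% = median nuclei count of all wells on the same plate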); conditions: HUVEC TNFalpha-induced E-selectin immunofluorescence imaging, at 2 µM; inhibition: stronger effect = higher value; nuclei count: measured here: cell number, toxicity
[4] = target: Voltage-gated potassium channel subunit beta-2 (Rattus norvegicus) (UniProt P62483); test: inhibitors of rat Kvbeta2 reductase activity – biochemical, NADPH fluorescence, primary screen (AID 622;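 active = fluorescence slope higher than the sample average by over 3 SD, cut at about -0.22 in these data, passing the limit was not always enough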;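 also: slope of raw intensity against log time taken from 70 to 1610 s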); conditions: recombinant KvBeta, 4-cyanobenzaldehyde reduction, at 10 µM, stronger effect = higher value
Voltage-gated potassium channel subunit beta-2 (Rattus norvegicus), sequence (P62483 whole entry, looked up): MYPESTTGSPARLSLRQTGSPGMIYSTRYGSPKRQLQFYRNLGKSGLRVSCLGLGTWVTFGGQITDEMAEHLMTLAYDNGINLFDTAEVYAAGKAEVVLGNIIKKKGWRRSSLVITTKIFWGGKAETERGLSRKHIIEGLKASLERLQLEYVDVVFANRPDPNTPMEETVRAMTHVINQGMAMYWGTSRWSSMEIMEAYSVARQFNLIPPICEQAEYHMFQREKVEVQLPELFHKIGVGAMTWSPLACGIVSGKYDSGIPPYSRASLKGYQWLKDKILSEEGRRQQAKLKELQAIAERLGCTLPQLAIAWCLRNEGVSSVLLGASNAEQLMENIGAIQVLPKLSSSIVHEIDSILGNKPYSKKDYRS

[5] = target: Voltage-gated potassium channel subunit beta-2 (Rattus norvegicus) (UniProt P62483); test: enhancers of rat Kvbeta2 NADPH turnover – biochemical, NADPH fluorescence, primary screen (AID 623;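 active = NADPH fluorescence slope more negative than the mean of all samples by about 3 SD, 99.7% confidence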;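 also: fluorescence intensity change per second fitted from 20 to 320 s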); conditions: Recombinant KvBeta, NADPH fluorescence decrease slope, 10 min; at 10 µM; stronger effect = lower value
[6] = target: Alpha-2C adrenergic receptor (Homo sapiens) (UniProt P18825); test: compounds altering alpha2C-coupled GIRK flux – cell-based, HEK293 alpha2C/GIRK1/2, thallium flux, primary screen (AID 624;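 active = fluorescence slope after compound addition differing from the mean of all screened samples at 99.7% confidence, in either direction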;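 also: slope of fluorescence ratio to pre-addition baseline per second over 15 to 24 s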); conditions: thallium flux BTC fluorescence, at 10 µM, actives lie on both sides
Alpha-2C adrenergic receptor (Homo sapiens), sequence (P18825 whole entry, looked up): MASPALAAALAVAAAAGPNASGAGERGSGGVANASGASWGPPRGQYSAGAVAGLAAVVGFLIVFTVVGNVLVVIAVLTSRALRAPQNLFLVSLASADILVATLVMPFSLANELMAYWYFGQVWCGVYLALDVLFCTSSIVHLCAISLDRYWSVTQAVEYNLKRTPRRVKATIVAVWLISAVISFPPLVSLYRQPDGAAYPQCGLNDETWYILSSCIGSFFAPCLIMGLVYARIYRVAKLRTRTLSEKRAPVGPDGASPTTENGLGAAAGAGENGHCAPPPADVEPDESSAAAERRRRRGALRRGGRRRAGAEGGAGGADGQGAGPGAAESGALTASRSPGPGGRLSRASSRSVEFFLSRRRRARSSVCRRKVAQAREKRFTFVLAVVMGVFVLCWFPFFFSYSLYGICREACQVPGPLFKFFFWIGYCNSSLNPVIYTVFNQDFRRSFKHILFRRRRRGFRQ

[7] = blockers of RIG-like receptor reporter activation – cell-based, Sendai virus stimulus, luciferase, 10K MLSCN set, TLR/RLR signaling modifier project, primary screen (AID 602276); conditions: HEK293 RL24 IRF3 luciferase reporter, at 10 µM, stronger effect = higher value;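 also: firefly luciferase from ISG56 promoter only with Renilla not read in this screen; 0% = Sendai virus plus DMSO and 100% = medium plus DMSO without virus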
[8] = TLR3 IRF3 reporter activation blockers – cell-based, poly I:C stimulus, luciferase, 10K MLSCN set, primary screen (AID 602277;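 active = inhibition of the reporter signal at or above 50%; inactive = inhibition below 50%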); conditions: HEK293-TLR3 RL24 IRF3 luciferase reporter, at 10 µM, stronger effect = higher value

Compound | cell count [1] | inhibition [1] | inhibition of aggregation [2] | nuclei count [2] [%] | inhibition [3] | nuclei count [3] [%] | fluorescence slope [4] | NADPH fluorescence slope [5] | slope [6] | inhibition [7] | inhibition [8]
O=C(Nc1ccccc1)N1CCC(c2ccccc2)C1 (centres undefined) | 331 | 23.5% (inactive) | 3% (inactive) | 101 | 13.1% (inactive) | 103 | -0.481 (inactive) | -9.5e-06 (inactive) | 0.00694 (inactive) | -49.3% (inactive) | -82.3% (inactive)
COc1ccccc1-c1nc2n(n1)C(c1cccs1)C(C(=O)Nc1cccnc1)=C(C)N2 (centres undefined) | 446 | 16.2% (inactive) | -15.2% (inactive) | 57.9 | 7.4% (inactive) | 98.9 | -0.587 (inactive) | -3.8e-05 (inactive) | 0.00515 (inactive) | -11.5% (inactive) | -7.18% (inactive)
CC(=O)c1cnc2cc(-c3ccccc3)nn2c1C | 283 | 7.2% (inactive) | 26.1% (inactive) | 84.2 | -84.1% (inactive) | 97.5 | -0.343 (inactive) | -5.4e-05 (inactive) | 0.00763 (inactive) | -65.5% (inactive) | -115% (inactive)
CCCCN(CC)CCCNC(=O)c1cc2c(=O)n(C)c3ccccc3c2n1C | 667 | 3.3% (inactive) | 14.5% (inactive) | 81.6 | -52.5% (inactive) | 107 | -0.611 (inactive) | -4.2e-05 (inactive) | 0.00621 (inactive) | 27.4% (inactive) | 69.5% (active)
CN(Cc1ccccc1)C(=O)CNC(=O)Cn1cnc2ccccc2c1=O | 773 | 1.1% (inactive) | -13.9% (inactive) | 95.7 | -18.9% (inactive) | 111 | -0.602 (inactive) | -2.5e-06 (inactive) | 0.00729 (inactive) | 4.6% (inactive) | 10.1% (inactive)
O=C1CC(C2CCCO2)C(=O)N1Cc1ccccc1 (centres undefined) | 418 | -5.4% (inactive) | 19% (inactive) | 101 | -1.7% (inactive) | 125 | -0.489 (inactive) | -3.7e-05 (inactive) | 0.00667 (inactive) | -6.03% (inactive) | 10.9% (inactive)
Cc1cccc(-n2c(=O)cc(N3CCN(c4ccc(F)cc4)CC3)[nH]c2=O)c1 | 605 | 0% (inactive) | 15.8% (inactive) | 50.1 | 15.8% (inactive) | 83.6 | -0.448 (inactive) | -2.5e-05 (inactive) | 0.00544 (inactive) | -5.09% (inactive) | -5.41% (inactive)
COc1ccc(-c2ccc(-c3noc(-c4ccccc4OC)n3)c(OC)n2)cc1 | 294 | 16.9% (inactive) | -30.2% (inactive) | 86.6 | -1.9% (inactive) | 111 | -0.0455 (inactive) | -3.2e-06 (inactive) | 0.00463 (inactive) | -0.193% (inactive) | -36.2% (inactive)
CNC(=O)c1nnn(Cc2ccccc2)c1NC(C)=O | 539 | -14.7% (inactive) | -9.5% (inactive) | 102 | -73.3% (inactive) | 92.3 | -0.601 (inactive) | 4e-05 (inactive) | 0.00612 (inactive) | -13% (inactive) | -3.44% (inactive)
N#CC1=C(N)N(c2ccc(Oc3ccccc3)cc2)C(=O)C1 | 546 | -3.8% (inactive) | -0.2% (inactive) | 119 | -5.8% (inactive) | 128 | -0.481 (inactive) | -5.5e-05 (inactive) | 0.00638 (inactive) | 5.59% (inactive) | -5.96% (inactive)
CCOn1c(=O)c(=O)n(OCc2ccccc2)c2ccccc21 | 355 | 0.3% (inactive) | 13% (inactive) | 97.7 | -32.9% (inactive) | 120 | -0.345 (inactive) | -5.2e-05 (inactive) | 0.00578 (inactive) | 19.9% (inactive) | 25% (inactive)
COCCN(C(=O)c1csnn1)C(C(=O)NC(C)(C)C)c1cccc(OC)c1 (centres undefined) | 684 | -1.7% (inactive) | -26.8% (inactive) | 76.2 | 0.2% (inactive) | 102 | -0.515 (inactive) | -2.6e-05 (inactive) | 0.00595 (inactive) | 17% (inactive) | 14.6% (inactive)
CCCc1ccc(S(=O)(=O)NCCc2ccncc2)cc1 | 352 | -15.7% (inactive) | -25.5% (inactive) | 109 | -94.2% (inactive) | 121 | -0.585 (inactive) | -2.4e-05 (inactive) | 0.00524 (inactive) | -3.61% (inactive) | -11.2% (inactive)
CCCc1nnc(NC(=O)CCC(=O)N2CCN(CCOc3ccc(C)cc3)CC2)s1 | 480 | -5.6% (inactive) | -0.2% (inactive) | 89.5 | -2.3% (inactive) | 81.8 | -0.379 (inactive) | 6e-06 (inactive) | 0.0036 (inactive) | 0.418% (inactive) | 10.9% (inactive)
